# Data published in publication PMC4336329 (PLoS ONE, 2015).
# Screen size: about 310,000 compounds; about 14,000 (4.5%) showed an effect of 50% or more. Effects have a minus sign here. This is one part of a sample in which strong results are shown more often than they occur.
# Target: human ether-à-go-go-related gene (hERG) potassium channel (human, UniProt Q12809)
# Test: primary screen, population patch clamp on CHO cells stably expressing hERG; higher = less effect of the substance
# 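Further: peak tail current of the secondary pulse compared with the same well before compound.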
# human ether-à-go-go-related gene (hERG) potassium channel, sequence (Q12809 whole entry, looked up): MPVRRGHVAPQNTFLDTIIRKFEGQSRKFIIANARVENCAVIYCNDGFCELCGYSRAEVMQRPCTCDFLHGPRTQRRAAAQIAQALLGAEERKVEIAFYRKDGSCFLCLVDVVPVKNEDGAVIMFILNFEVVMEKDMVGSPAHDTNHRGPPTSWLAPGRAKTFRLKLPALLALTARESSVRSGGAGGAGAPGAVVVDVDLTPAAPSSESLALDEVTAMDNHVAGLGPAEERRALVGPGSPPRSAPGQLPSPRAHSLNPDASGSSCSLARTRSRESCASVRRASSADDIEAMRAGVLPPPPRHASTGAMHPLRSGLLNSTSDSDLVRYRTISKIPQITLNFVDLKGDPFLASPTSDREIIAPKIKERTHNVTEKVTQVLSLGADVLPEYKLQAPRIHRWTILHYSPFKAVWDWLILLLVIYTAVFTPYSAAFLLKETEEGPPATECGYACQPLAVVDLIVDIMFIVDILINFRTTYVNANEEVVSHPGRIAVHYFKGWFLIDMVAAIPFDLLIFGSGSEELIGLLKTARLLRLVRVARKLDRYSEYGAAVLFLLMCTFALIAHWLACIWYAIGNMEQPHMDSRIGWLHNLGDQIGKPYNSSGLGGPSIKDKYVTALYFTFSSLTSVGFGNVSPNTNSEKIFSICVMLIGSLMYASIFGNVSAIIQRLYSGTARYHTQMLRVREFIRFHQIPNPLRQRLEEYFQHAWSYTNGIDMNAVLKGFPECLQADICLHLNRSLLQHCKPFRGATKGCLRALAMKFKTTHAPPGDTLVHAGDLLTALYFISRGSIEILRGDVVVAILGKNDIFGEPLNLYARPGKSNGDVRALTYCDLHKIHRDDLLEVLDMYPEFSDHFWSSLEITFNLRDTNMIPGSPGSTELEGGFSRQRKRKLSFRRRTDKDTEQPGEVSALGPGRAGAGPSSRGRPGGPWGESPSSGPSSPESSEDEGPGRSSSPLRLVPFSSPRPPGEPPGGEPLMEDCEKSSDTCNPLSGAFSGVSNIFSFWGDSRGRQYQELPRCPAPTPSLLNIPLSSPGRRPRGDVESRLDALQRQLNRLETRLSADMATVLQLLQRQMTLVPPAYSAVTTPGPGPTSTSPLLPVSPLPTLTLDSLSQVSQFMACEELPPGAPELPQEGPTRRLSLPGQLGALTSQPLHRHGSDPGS
row,SMILES,"hERG current change (%, negative = inhibition) at 10uM [%]"
1,Cc1c(C(=O)N2CCN(c3ccccn3)CC2)sc2ncnc(N3CCN(c4ccccc4)CC3)c12,-32.8
2,COc1ccc(CCNC(=O)/C=C\c2ccccc2)cc1OC,-7.74
3,CCOC(=O)CN(C(=O)c1ccccc1[N+](=O)[O-])C(C)(C)C,9.73
4,COc1ccc(/C=C(/NC(=O)/C=C/c2ccccc2)C(=O)N2CCOCC2)cc1,-71.2
5,O=c1cc(C(F)(F)F)nc(SCc2cccc3ccccc23)[nH]1,24
6,O=C(O)/C(=C\c1ccc2ccccc2c1)c1cccc2ccccc12,6.53
7,Cc1cc(C)nc(NNS(=O)(=O)c2ccc(F)c(Cl)c2)n1,0.38
8,CCCc1cc(NCCCCO)n2c(nc3ccccc32)c1C#N,-53.1
9,CC1=C(C(=O)N(C)C)C(c2ccccc2OC(F)F)NC(=O)N1 (stereo not shown),3.49
10,COc1cccc(CNC(=O)CN2CCC(c3nc4ccc(C)cc4[nH]3)CC2)c1,-68.4
11,CCCCN(CCCC)C(=O)c1sc2nc(N3CCOCC3)c3c(c2c1N)CCCC3,9
12,CN(C)CCCN(C(=O)c1ccc(S(=O)(=O)N2CCCc3ccccc32)cc1)c1nc2ccc(F)cc2s1.Cl,-17.1
13,Cc1ccc(S(=O)(=O)CCC(=O)Nc2ccc3c(c2)OCO3)cc1,-16
14,O=C(N/N=C/c1ccc([N+](=O)[O-])cc1)c1c[nH]c2ccccc12,19.1
15,COCCCN(C(=O)CCOc1ccccc1C)c1c(N)n(Cc2ccccc2)c(=O)[nH]c1=O,-3.05
16,CCN(CC(=O)NCc1ccc(Cl)cc1)C(=O)NCc1ccc(Cl)cc1,-48.4
17,Cc1ccc(SCC(=O)NC2CC2)cc1,13.3
18,COc1ccc(C(=O)N/C(=C\c2cccc3ccccc23)C(=O)N2CCN(C)CC2)cc1OC,-50.6
19,CCOP(=O)(O)c1ccccc1OCCCCCOc1ccccc1P(=O)(O)OCC,14.5
20,COc1ccc(-c2cn(Cc3ccc([N+](=O)[O-])cc3)nn2)cc1,-9.43
21,Cn1c(CCN2CCCC2)nc2cc(NS(=O)(=O)c3ccc(Cl)cc3)ccc21,-84
22,CC(=O)N(C)c1ccc(NC(=O)Nc2cccc3ccccc23)cc1,-2.88
23,O=C(CCc1nc(-c2ccccc2Cl)no1)NC1CCCCC1,10.6

row,SMILES,"hERG current change (%, negative = inhibition) at 10uM [%]"
1,Cc1ccccc1C(=O)N1CCC(C(=O)Nc2ccccc2N2CCCC2)CC1,-0.721
2,CCCCN(CCCC)CCNC(=O)CN1C(=O)CSc2ccc(S(=O)(=O)N3CCCCC3)cc21,-74.7
3,CCOc1cc(/C=N/NC(=O)c2cccnc2)ccc1OCC(=O)N(C)C,19.3
4,COc1ccc(Br)c(-c2nnc(CS(=O)(=O)c3ccccc3)o2)c1,-29.3
5,O=C(Nc1cccc(-c2ccc(N3CCOCC3)nn2)c1)c1ccc(Cl)cc1,-3.12
6,O=C(Cn1cc2c(n1)CCCCC2)NCc1ccccn1,-2.69
7,CCCCOc1ccc(C(=O)NCC(=O)N2CC=C(c3ccccc3)CC2)cc1,16.8
8,COc1ccc(NC(=O)C23CC4CC(C2)CC(n2cnc(Br)n2)(C4)C3)cc1OC,-2.41
9,O=C(CSc1nnc2ccc(-c3ccc(F)cc3)nn12)N1CCCC1,-13.5
10,COc1ccc2c(CC(=O)NC(Cc3ccc(Cl)cc3)C(=O)O)cc(=O)oc2c1C (stereo not shown),3.13
11,CCOC(=O)c1ccc(N2CN(CC)CNC2=S)cc1,7.25
12,CS(=O)(=O)N1CCN(C(=O)c2cc3ccccc3oc2=O)CC1,-0.0734
13,Cc1ccccc1N(C)C(=O)C1CCCN(c2ncnc3c2nc2n3CCCCC2)C1 (stereo not shown),-7.96
14,COc1ccc(C(=O)NCC(=O)N2CCc3ccccc3C2)cc1,-2.27
15,CCOC(=O)C1(Cc2cccc(OC)c2)CCN(CC(O)CO)CC1 (stereo not shown),-4.39
16,C/C(Cn1nnc2ccccc21)=N/OC(=O)c1c(F)cccc1F,12.5
17,Cc1nn(Cc2cccc(C(=O)N3N=C(C(F)F)CC3(O)C(F)F)c2)c(C)c1[N+](=O)[O-] (stereo not shown),-19.6
18,O=C(N/N=C/c1cc([N+](=O)[O-])ccc1O)c1cc(-c2ccccc2)nc2ccccc12,12.3
19,CCc1cc(=O)oc2cc(C)cc(OC(C)C(=O)NCc3ccncc3)c12 (stereo not shown),-56.8
20,CCOC(=O)N1CCN(Cc2nnc(-c3ccccc3Cl)o2)CC1.Cl,11.4
21,O=S(=O)(NN=C1CCCCCCC1)c1ccc(Br)cc1,4.3
22,CCCCCCCNC(=O)COc1ccc2c(c1)C(=O)CC(C)(C)O2,-14.4
23,CCC(C)(C)n1nnnc1C(C(C)C)N1CCC(C(N)=O)CC1 (stereo not shown),10.4

row,SMILES,"hERG current change (%, negative = inhibition) at 10uM [%]"
1,Cc1ccc(S(=O)(=O)N2CCCC2CNC(=O)c2ccc(F)c(F)c2)cc1 (stereo not shown),-52.5
2,CCOc1ncccc1C(=O)N1CCN(C(c2ccccc2)c2ccccc2)CC1,5.75
3,COC(=O)c1ccc(C(=O)OC)c(NC(=O)CN(c2ccc3c(c2)OCO3)S(C)(=O)=O)c1,-21.1
4,Cc1ccc(C)c(SCC(=O)Nc2nnc(-c3ccccc3)o2)c1,14.1
5,Cn1c(CN2CCN(C(=O)c3ccc(F)cc3)CC2)nc2cc([N+](=O)[O-])ccc21,-67.5
6,COc1cc(C(=O)OC(C)C(=O)NC(=O)NC2CCCCC2)ccc1OC(F)F (stereo not shown),-51.2
7,CCOc1ccc(NC(=O)CN2CCN(CC(=O)Nc3ccc(F)cc3)CC2)cc1,-77.2
8,Cc1ccc(S(=O)(=O)c2nc(-c3cccs3)oc2NCc2cccnc2)cc1,-18.3
9,CN(Cc1ccccc1)c1nc2c(c(=O)[nH]c(=O)n2C)n1CCCc1ccccc1,-51.8
10,CCOC(=O)c1cccc(NC(=O)CSc2nnc(COc3ccccc3)n2CC)c1,-51.3
11,Cc1ccc(N2CC(C(=O)OCc3nc(N)nc(Nc4ccccc4C)n3)CC2=O)cc1 (stereo not shown),-32.8
12,Cc1ccc(N2CCN(C(=O)c3nn(C)c4c3CS(=O)(=O)c3ccccc3-4)CC2)c(C)c1,-3
13,CCCCN(CC)C(=S)Nc1ccc2nc(N3CCN(C)CC3)cc(C)c2c1,-56.3
14,CC(C)NC(=O)COC(=O)c1cccc(NS(=O)(=O)/C=C/c2ccccc2)c1,-18
15,COc1ccccc1COCC(O)CNCC1(N2CCCCC2)CCCCC1.O=C(O)C(=O)O (stereo not shown),-30.9
16,COc1ccc(CC2(CO)CCN(Cc3cccn3-c3ccccn3)CC2)cc1,-75.4
17,Cc1nn(Cc2ccc(Cl)c(Cl)c2)c(C)c1NC(=O)c1cc(-c2ccc3c(c2)OCO3)on1,6.42
18,CCn1c(SCC(=O)Nc2ccc(F)cc2)nnc1-c1cnccn1,-56.8
19,COc1ccc(N2CCN(CCNC(=O)c3c(C)cc(=O)oc3C)CC2)cc1,-12.2
20,Cc1ccc(C)c(OCCCNC2CCCC2)c1C.O=C(O)C(=O)O,-10.3
21,COC(=O)c1sccc1NC(=O)Nc1ccc(OC)cc1OC,-20.3
22,COc1cc2nc(/C=C/c3cc(OC)c(OC)c(OC)c3)sc2cc1SC,5.92
23,C/C(=N/NC(=O)CNC(=O)c1cccs1)c1ccco1,11.7

row,SMILES,"hERG current change (%, negative = inhibition) at 10uM [%]"
1,CC1CN(C(=O)CS(=O)(=O)Cc2ccccc2)CC(C)O1 (stereo not shown),17.1
2,CCn1c(-c2csc(C(C)C)c2)n[nH]c1=S,37.1
3,c1ccc(CNc2nc(-c3ccccn3)nc3ccccc23)cc1,-43.5
4,CCc1ccc(OCC(=O)OCC(=O)c2c(N)n(C)c(=O)n(C)c2=O)cc1,10.2
5,Cc1ccccc1Cn1c(C(C)O)nc2ccccc21 (stereo not shown),4.7
6,O=C(NC1CC1)C1CCN(C(=O)c2ccc(Cl)cc2)CC1,19.8
7,O=C(O)c1ccc2c(c1)CCC2,9.54
8,Nc1ccc(SCCN2C(=O)c3ccccc3C2=O)cc1,-1.22
9,O=C(COc1ccc(S(=O)(=O)N2CCCC2)cc1Cl)NCc1cccnc1,-55
10,CC(C)OCC1CO1 (stereo not shown),6.9
11,COC(=O)c1cccc(NC(=O)CSc2nnc(COc3ccccc3)n2C)c1,-7.84
12,CCOC(=O)c1ccc(NC(=O)C2CCCN(S(=O)(=O)c3ccc(F)cc3)C2)cc1 (stereo not shown),-15.1
13,Cc1ccc2nc(SCc3nc4c(cnn4-c4ccccc4)c(=O)[nH]3)[nH]c2c1,15.3
14,COc1ccc(CNC(=O)CCc2c(C)nc3cc(-c4ccccc4OC)nn3c2C)cc1,-37.7
15,Cc1ccc(-c2cc(C(=O)Nc3ccccc3C)c3ccccc3n2)o1,9.38
16,CN1CCC(OC(=O)c2ccccc2)CC1.Cl,7.92
17,CCOc1ccc(C(=O)N2CCC3(CC2)NCCc2[nH]cnc23)cc1OCC,22.6
18,CCOC(=O)c1cnc(SC)nc1Oc1cccc(NS(=O)(=O)c2ccccc2)c1,16.1
19,CCOc1ccc(NC(=O)CCC(=O)Nc2cc(OC)c(NC(=O)c3ccco3)cc2OC)cc1,10.4
20,CCOC(=O)C1CCN(CC(=O)Nc2ccc(OC)c(Cl)c2)CC1,-12.5
21,COC(=O)Cc1ccc(NC(C)=O)cc1,8.79
22,CCC1=NN(C(=O)Cc2ccc([N+](=O)[O-])cc2)C(O)(c2ccncc2)C1 (stereo not shown),-11.9
